Test [1] in a line: Confirmatory screen GU Rhodamine qHTS for Zika virus inhibitors qHTS (AID 1347157).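 For activity change, negative = inhibition: plate controls were no-inhibitor wells for no effect and no-enzyme wells for full effect.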 Note: nearly all actives have a fitted effect of over 70% in size. Note: potency is the fitted concentration of half-maximal effect. The gist of the method:
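Percent inhibition came from the 15-min rise in Rhodamine110 fluorescence (1.5 microM substrate, ~15% conversion), normalized to no-inhibitor and no-enzyme wells and Hill-fitted. Unlinked protease, 25 nM, pH 8.0 Tris buffer; compounds up to 114 microM, 15-min preincubation.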

A short description of test [2]: Confirmatory screen NINDS Rhodamine qHTS for Zika virus inhibitors (AID 1347161).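 For activity change, negative = inhibition: purified Zika NS2B-NS3 protease with linked NS2B cofactor domain and Rhodamine110 peptide substrate; series mostly up to about 110 µM; plate controls were no-inhibitor control for no effect and no-enzyme control for full effect.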 Note: nearly all actives have a fitted effect of over 60% in size. Note: potency is the fitted concentration of half-maximal effect. The gist of the method: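 Single-chain NS2B-NS3 protease, 25 nM, pH 8.0; compounds preincubated 15 min. Activity: Rhodamine110 release from 1.5 microM substrate over 15 min, room temperature, data fitted to 4-parameter Hill.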
Test [3] in a line: ZIKV-mCherry secondary qHTS for Zika virus inhibitors (AID 1347158). Note: top concentration of the series differs between compounds. The gist of the method:
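Vero cells, 5,000/well, plated overnight at 37 °C, then compound added and infected with recombinant ZIKV-mCherry at MOI 1 for 48-72 h. PFA-fixed, Hoechst nuclear stain, high-content imaging; cells with mCherry intensity above 450 RFU scored infected, reported as percent infection.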

For test [4], the system named is Zika virus NS2B-NS3 protease (linked). Put plainly: 384 well plate NINDS AMC confirmatory qHTS for Zika virus inhibitors (AID 1347163). Note: potency is the fitted concentration of half-maximal effect; nearly all actives have a fitted effect of over 50% in size. The gist of the method:
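Linked protease 5/30/60 nM final; cpds up to 1 mM final, ~15 min preinc. Substrate Ac-VKTGKR-AMC 30 microM final. RT, dark, 25 min; FI ex 355/em 460; normalized to no-enzyme/no-inhibitor ctrls.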

Test [5] concerns Zika virus NS2B-NS3 protease (linked construct). Put plainly: 384 well plate NINDS Rhodamine confirmatory qHTS for Zika virus inhibitors (AID 1347164).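 Note: fluorescence from protease cleavage of Ac-LKRR-rhodamine 110 substrate; top concentration of the series differs between compounds; plate controls were no-inhibitor control for no effect and no-enzyme control for full effect; nearly all actives have a fitted effect of over 65% in size.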 The gist of the method: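 Fluorescence at 485/538 nm was measured 25 minutes after adding 10 microM Ac-LKRR-Rd substrate, in the dark at room temperature. The protease (5, 30 or 60 nM final) had been preincubated ~15 minutes with compound; aprotinin as control.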

Test [6] can be described thus: Tertiary RLuc qRT-PCR qHTS assay for Zika virus inhibitors (AID 1347169). Note: top concentration of the series differs between compounds; % is set by controls: 0 for no effect and ±100 for the full control effect; nearly all actives have a fitted effect of over 55% in size. The gist of the method: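 Orthogonal cell-based readout: luminescence measured 1-1.5 hrs after adding live-cell Renilla substrate to Vero cells that had been infected with ZIKV-RLuc (MOI 1-2) post-compound, incubated 48-72 hrs at 37 degrees C.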
For test [7], the target named is Rap guanine nucleotide exchange factor 3 (Homo sapiens) (UniProt O95398). Put plainly: Confirmatory qHTS for antagonist of cAMP-regulated guanine nucleotide exchange factor 3 (EPAC1) (AID 1645880).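 Note: plate controls were DMSO only for no effect and full effect of the ATA control for full effect; nearly all actives have a fitted effect of over 55% in size.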 The gist of the method:
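Nucleotide exchange uses 100 nM EPAC1, 250 nM RAP1B-BODIPY-GDP and 50 uM GDP, with compounds in a concentration-titration series. After 5 min at room temperature, fluorescence (480 nm ex/540 nm em) is read every 5 min for 30 min. Data are normalized to control ATA and DMSO.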

For test [8], the target named is Rap guanine nucleotide exchange factor 4 (Homo sapiens) (UniProt Q8WZA2). Put plainly: Confirmatory qHTS for antagonist of cAMP-regulated guanine nucleotide exchange factor 4 (EPAC2) (AID 1645885). Note: % is set by controls: 0 for no effect and ±100 for the full control effect; nearly all actives have a fitted effect of over 25% in size.
The target in test [9] is Rap guanine nucleotide exchange factor 3 (Homo sapiens) (UniProt O95398). Put plainly: Counterscreen qHTS for antagonist of cAMP-regulated guanine nucleotide exchange factor 3 (EPAC1) (AID 1645888).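 Note: fluorescence loss as bound BODIPY-GDP is released from Rap1B; % of control where 0% means no effect.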 The gist of the method:
(§1)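 Rap1B-BODIPY-GDP 250 nM + GDP 50 uM; cpds 7-pt, final 9.74 nM–152 uM (activator mode) or from 7.32 nM upwards (inhibitor mode); RT; FI 480/540 nm at 5 and 30 min, then ± cAMP, reread.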

For test [10] the target is unchanged. Put plainly: Counterscreen qHTS for agonist of cAMP-regulated guanine nucleotide exchange factor 3 (EPAC1) (AID 1645889). Note: potency is the fitted concentration of half-maximal effect; nearly all actives have a fitted effect of over 40% in size. The gist of the method:
as §1

Results filed as inconclusive are left out. A number with no mark means an inactive call. Calls of active or inactive are those of the source. Calls come from the whole dose curve; as a rule, active = well fitted curve in the direction sought with a large enough effect; inconclusive = small, poorly fitted or top-dose-only effect, or another doubt; inactive = no such curve, though single readings can be large; an effect the other way counts as inactive or inconclusive.

Chain of Rap guanine nucleotide exchange factor 3 (Homo sapiens) (O95398 whole entry, looked up): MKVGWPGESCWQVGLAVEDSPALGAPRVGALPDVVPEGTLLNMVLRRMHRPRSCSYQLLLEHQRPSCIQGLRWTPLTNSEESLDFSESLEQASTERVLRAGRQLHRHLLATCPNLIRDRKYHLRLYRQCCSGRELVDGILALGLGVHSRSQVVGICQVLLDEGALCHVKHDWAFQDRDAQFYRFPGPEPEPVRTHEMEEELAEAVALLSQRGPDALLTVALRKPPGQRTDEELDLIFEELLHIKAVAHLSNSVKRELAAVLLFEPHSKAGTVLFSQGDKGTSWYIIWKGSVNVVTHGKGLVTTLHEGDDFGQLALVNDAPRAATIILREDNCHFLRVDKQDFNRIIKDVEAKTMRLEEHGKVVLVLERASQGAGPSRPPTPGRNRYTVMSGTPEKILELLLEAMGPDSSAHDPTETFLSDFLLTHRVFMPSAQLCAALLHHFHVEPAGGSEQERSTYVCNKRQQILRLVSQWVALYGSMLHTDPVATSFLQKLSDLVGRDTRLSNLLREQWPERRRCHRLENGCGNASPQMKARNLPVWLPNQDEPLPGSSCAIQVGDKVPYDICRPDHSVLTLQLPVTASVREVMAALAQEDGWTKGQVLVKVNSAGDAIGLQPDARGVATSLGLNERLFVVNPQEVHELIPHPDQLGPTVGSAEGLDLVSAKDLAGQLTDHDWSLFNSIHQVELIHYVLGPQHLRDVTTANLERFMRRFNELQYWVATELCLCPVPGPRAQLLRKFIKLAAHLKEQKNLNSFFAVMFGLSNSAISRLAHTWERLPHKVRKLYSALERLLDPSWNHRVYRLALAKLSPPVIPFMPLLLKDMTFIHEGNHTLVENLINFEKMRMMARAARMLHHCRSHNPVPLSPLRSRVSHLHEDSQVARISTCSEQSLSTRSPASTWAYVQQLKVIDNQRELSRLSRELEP
Chain of Rap guanine nucleotide exchange factor 4 (Homo sapiens) (Q8WZA2 whole entry, looked up): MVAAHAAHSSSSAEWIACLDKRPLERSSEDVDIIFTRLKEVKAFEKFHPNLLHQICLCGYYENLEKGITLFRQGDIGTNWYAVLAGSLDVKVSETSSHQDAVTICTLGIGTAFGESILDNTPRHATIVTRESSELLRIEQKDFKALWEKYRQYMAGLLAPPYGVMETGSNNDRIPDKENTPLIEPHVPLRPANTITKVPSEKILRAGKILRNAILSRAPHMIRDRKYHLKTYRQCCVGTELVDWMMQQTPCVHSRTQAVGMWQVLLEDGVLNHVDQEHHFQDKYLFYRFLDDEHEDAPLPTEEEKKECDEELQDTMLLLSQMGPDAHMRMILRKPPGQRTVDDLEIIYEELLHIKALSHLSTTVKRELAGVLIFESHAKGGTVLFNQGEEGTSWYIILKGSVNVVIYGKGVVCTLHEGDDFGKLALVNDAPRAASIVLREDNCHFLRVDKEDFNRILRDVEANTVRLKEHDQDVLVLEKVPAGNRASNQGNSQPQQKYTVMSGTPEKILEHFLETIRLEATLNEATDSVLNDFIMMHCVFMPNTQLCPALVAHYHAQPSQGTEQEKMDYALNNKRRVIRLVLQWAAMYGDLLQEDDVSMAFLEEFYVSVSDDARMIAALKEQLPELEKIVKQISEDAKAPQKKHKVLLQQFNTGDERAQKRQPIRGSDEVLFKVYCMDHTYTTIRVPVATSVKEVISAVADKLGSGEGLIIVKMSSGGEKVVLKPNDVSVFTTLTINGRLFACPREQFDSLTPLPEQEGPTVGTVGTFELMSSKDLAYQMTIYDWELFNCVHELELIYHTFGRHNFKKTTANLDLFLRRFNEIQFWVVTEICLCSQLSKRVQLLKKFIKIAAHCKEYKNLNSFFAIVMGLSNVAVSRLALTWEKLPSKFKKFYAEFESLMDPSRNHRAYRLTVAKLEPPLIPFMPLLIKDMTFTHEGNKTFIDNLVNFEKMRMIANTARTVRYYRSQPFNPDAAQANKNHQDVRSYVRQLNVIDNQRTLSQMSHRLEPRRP

As to `CCOC(=O)c1ccc(NC(=O)c2nc(SCc3ccccc3F)ncc2Cl)cc1`, the Potency entry in test [1] and in test [2] was “inactive” throughout.

In the case of `O=C(O)c1ccccc1-c1c2cc(I)c(=O)c(I)c-2oc2c(I)c(O)c(I)cc12`, the Potency in test [1] was 14.1 µM (active); in test [2], 3.16 µM (active); in test [4], 56.2 µM (active); in test [10] it was 7.08 µM (active). Further, the Potency entry in [3], in test [5], in test [6] and in test [7] was “inactive” throughout. Besides, the activity change, negative = inhibition is 12.6% [at 12.7 µM] in [8] and 212% [at 30.8 µM] in test [9].

`Cc1ccc(OCC(=O)Nc2ccccc2C(=O)OCc2cc(=O)n3nc(C4CC4)sc3n2)cc1`: the Potency result in test [1] and in test [2] was “inactive” in each case.
